Laboratory results as given in PubChem BioAssay (NCI).
The panel holds about 79,000 compounds, 15% with a hit somewhere; the sample as a whole holds those more often. Unmarked numbers belong to inactive results. Activity calls are given as the source filed them. Rule as the data show it: active = growth inhibition above about 70%; inactive = the rest.

Experiment: NCI Yeast Anticancer Drug Screen. Data for the mgt1 strain (AID 153)
Conditions: S. cerevisiae mgt1 mutant growth inhibition, hits give high values
Experimental: Growth inhibition of yeast strains with defined genetic alterations is measured as a screen for potential anti-cancer activity. Selected strains with alterations in DNA damage repair or cell cycle control were exposed to compounds and growth inhibition was measured relative to vehicle treated controls. The strain used in this assay is mgt1

SMILES | growth inhibition (at 1.2 µM) [%] | growth inhibition (at 3.7 µM) | growth inhibition (at 11.0 µM) | growth inhibition (at 33.0 µM) | growth inhibition (at 100.0 µM)
N#[N+]c1c([O-])c2ccccc2c2ccccc12 | 4 | 15% | 23% | 39% | 97% (active)
O=c1c2ccccc2nc(-c2ccc(Cl)cc2)n1O | 60 | 90% (active) | 94% (active) | 94% (active) | 93% (active)
CCCCCCCCCCCCCCCCCCNC(=S)/N=C/c1c(O)c2ccccc2[nH]c1=O | 1 | 4% | 2% | 1% | 0%
O=[N+]([O-])c1ccc(/C=C\c2ccc3c(c2)OCO3)c([N+](=O)[O-])c1 | -2 | 2% | 5% | 20% | 17%
COc1ccc2c(c1)CCCC(Br)C2=O (stereo not given) | 26 | 23% | 36% | 78% (active) | 98% (active)
CC(=O)/C=C/c1cc([N+](=O)[O-])ccc1O | -1 | 2% | -2% | 94% (active) | 97% (active)
O=C(O)c1c2ccc(Cl)cc2nc2[nH]c(=O)[nH]c(=O)c12 | -37 | -31% | -35% | -5% | 17%
O=C(Nc1ccc(Cl)cc1)c1cc2cc(N=Nc3ccccc3Cl)ccc2oc1=O | 3 | 11% | 48% | 92% (active) | 95% (active)
